Reference: paper PMC7862700, “An all-to-all approach to the identification of sequence-specific readers for epigenetic DNA modifications on cytosine”

Key:
Assay in all cases: DAPPL (digital affinity profiling via proximity ligation, sequencing); 10 mM Tris-HCl pH 7.5, 50 mM NaCl, 1 mM DTT, 4% glycerol, room temperature, 30 min; GST-TFs on glutathione beads, 16-mer random dsDNA library, 0.1% formaldehyde crosslink after washing; high values mean tight binding
FEV = biological target: T1, FEV (Homo sapiens, UniProt Q99581 1-238); details: protein: recombinant; tags: N-terminal GST; dsDNA, one strand shown
T1 sequence: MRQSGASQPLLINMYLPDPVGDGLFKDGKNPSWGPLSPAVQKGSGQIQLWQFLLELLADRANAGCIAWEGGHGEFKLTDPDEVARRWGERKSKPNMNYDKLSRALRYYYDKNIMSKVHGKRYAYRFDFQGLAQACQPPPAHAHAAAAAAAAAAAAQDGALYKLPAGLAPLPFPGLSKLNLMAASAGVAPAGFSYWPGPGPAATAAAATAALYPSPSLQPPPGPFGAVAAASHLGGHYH
Summary of the method: (§1)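 Sequencing on an Illumina NextSeq500 followed washing, crosslinking with 0.1% formaldehyde, proximity ligation (BsaI/T4 ligase, 1 h, 37 °C) and PCR amplification of pools that had been incubated for 30 min at room temperature with 200 nmole of a random double-stranded 16-mer DNA library in Tris/NaCl/DTT/glycerol buffer. Each pool held DNA-barcoded human transcription factors, expressed in yeast as GST fusions and captured on glutathione beads, plus a tag-only sample. Binding signal is a hexamer's read frequency for a factor divided by its frequency in the tag-only sample.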

ETV5 = ETV5 (Homo sapiens, UniProt P41161 1-510); details: protein: recombinant; tags: N-terminal GST; dsDNA, one strand shown
ETV5, sequence (P41161 whole entry): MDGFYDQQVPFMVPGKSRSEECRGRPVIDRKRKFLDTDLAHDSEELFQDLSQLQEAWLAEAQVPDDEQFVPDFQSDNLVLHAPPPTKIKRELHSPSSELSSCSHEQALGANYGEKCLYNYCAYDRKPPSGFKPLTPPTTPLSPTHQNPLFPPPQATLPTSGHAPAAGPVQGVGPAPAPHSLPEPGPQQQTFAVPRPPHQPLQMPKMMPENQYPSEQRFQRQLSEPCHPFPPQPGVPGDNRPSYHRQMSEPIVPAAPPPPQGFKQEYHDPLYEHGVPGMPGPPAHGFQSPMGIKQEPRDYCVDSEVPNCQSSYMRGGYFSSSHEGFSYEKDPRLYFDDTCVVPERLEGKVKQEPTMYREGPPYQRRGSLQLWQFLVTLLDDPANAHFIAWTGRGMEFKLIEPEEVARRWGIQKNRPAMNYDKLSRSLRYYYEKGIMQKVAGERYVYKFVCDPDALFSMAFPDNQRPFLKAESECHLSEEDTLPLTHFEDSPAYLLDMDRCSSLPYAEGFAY
Summary of the method: as §1

HSF1 = HSF1 (Homo sapiens, UniProt Q00613 1-529); details: protein: recombinant; tags: N-terminal GST; chain copies: 3; dsDNA, one strand shown
HSF1, sequence (Q00613 whole entry): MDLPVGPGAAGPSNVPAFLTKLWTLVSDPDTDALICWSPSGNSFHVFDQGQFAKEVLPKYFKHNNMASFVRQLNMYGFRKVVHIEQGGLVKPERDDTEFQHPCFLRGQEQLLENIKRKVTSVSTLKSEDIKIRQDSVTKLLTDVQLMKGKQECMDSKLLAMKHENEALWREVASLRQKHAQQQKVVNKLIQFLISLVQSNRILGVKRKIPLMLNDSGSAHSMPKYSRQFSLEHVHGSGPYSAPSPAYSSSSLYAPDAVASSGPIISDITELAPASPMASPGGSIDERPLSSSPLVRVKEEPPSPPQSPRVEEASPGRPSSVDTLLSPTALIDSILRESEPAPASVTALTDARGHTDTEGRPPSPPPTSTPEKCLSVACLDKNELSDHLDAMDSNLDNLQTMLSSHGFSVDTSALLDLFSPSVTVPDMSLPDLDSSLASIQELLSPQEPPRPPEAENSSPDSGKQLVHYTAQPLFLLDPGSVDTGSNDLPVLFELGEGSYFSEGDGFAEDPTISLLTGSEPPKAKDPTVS
Summary of the method: as §1

SPIC = biological target: T2, SPIC (Homo sapiens, UniProt Q8N5J4 1-248); details: protein: recombinant; tags: N-terminal GST; dsDNA, one strand shown
T2 sequence: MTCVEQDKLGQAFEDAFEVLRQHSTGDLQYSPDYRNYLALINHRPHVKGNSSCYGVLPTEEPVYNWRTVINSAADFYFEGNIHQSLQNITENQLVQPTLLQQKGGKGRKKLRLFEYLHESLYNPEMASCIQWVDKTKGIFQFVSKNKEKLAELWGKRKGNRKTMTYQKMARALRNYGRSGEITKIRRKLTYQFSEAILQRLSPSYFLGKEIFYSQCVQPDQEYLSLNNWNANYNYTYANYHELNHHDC
Summary of the method: as §1

ELF4 = ELF4 (Homo sapiens, UniProt Q99607 1-663); details: protein: recombinant; tags: N-terminal GST; dsDNA, one strand shown
ELF4, sequence (Q99607 whole entry): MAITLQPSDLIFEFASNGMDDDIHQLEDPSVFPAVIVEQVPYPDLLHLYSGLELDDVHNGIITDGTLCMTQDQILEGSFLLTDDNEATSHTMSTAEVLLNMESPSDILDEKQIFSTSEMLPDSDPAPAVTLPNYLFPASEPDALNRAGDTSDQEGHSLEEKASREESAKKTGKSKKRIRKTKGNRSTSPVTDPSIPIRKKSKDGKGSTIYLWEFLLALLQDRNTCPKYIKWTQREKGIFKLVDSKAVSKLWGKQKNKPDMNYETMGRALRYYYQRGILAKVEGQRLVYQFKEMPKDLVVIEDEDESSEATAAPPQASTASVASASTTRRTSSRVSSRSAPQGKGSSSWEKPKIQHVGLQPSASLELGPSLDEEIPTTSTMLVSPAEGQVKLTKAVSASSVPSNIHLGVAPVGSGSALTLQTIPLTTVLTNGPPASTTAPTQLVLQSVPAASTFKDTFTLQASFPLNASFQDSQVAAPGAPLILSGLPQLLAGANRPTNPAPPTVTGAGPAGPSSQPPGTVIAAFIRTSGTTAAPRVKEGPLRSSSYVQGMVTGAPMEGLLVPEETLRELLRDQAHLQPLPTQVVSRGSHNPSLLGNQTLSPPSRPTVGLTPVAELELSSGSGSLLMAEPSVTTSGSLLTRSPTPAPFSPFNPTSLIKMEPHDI
Summary of the method: as §1

ELK4 = biological target: T3, ELK4 (Homo sapiens, UniProt P28324-2 1-405); details: protein: recombinant; tags: N-terminal GST; dsDNA, one strand shown
T3 sequence: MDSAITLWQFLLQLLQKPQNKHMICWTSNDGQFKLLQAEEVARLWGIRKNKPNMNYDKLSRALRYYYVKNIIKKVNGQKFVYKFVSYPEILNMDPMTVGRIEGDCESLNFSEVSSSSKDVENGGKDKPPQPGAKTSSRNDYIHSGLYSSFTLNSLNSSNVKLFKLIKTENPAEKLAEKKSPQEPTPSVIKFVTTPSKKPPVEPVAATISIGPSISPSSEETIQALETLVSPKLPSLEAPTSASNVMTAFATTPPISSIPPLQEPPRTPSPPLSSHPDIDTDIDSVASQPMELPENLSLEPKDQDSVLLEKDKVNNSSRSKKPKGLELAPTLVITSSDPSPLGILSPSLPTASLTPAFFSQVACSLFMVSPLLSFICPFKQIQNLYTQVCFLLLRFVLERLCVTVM
Summary of the method: as §1

ETV2 = biological target: T4, ETV2 (Homo sapiens, UniProt O00321 1-342); details: protein: recombinant; tags: N-terminal GST; dsDNA, one strand shown
T4 sequence: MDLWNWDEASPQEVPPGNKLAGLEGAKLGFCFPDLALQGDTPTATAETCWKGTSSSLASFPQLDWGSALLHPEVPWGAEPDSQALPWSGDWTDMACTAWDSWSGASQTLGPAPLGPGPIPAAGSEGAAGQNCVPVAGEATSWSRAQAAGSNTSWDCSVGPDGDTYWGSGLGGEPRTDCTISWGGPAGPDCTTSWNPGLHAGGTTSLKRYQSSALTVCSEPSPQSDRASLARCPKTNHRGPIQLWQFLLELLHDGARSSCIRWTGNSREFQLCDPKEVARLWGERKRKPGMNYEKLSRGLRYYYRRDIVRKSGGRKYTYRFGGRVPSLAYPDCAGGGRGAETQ
Summary of the method: as §1

ELF3 = biological target: T5, ELF3 (Homo sapiens, UniProt P78545 1-371); details: protein: recombinant; tags: N-terminal GST; dsDNA, one strand shown
T5 sequence: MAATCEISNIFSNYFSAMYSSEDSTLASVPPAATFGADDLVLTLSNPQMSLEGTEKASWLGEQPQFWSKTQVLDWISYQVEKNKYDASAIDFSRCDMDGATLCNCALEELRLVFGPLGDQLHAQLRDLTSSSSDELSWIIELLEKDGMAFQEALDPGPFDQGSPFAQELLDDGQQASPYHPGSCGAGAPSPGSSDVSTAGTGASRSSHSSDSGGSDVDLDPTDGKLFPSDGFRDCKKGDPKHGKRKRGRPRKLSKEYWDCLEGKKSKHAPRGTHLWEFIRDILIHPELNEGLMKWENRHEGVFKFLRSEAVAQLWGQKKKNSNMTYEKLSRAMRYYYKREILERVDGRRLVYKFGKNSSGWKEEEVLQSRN
Summary of the method: as §1

CRX = CRX (Homo sapiens, UniProt O43186 1-299); details: protein: recombinant; tags: N-terminal GST; dsDNA, one strand shown
CRX, sequence (O43186 whole entry): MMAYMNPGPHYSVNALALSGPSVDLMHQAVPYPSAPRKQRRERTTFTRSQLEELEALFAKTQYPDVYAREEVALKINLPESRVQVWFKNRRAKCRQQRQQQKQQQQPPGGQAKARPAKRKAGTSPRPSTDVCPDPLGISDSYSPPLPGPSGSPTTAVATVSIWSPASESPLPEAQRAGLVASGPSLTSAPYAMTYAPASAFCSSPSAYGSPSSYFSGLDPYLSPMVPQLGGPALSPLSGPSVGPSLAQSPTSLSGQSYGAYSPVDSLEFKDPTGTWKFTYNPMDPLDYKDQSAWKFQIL
Summary of the method: as §1

ETV1 = ETV1 (Homo sapiens, UniProt P50549 1-477); details: protein: recombinant; tags: N-terminal GST; dsDNA, one strand shown
ETV1, sequence (P50549 whole entry): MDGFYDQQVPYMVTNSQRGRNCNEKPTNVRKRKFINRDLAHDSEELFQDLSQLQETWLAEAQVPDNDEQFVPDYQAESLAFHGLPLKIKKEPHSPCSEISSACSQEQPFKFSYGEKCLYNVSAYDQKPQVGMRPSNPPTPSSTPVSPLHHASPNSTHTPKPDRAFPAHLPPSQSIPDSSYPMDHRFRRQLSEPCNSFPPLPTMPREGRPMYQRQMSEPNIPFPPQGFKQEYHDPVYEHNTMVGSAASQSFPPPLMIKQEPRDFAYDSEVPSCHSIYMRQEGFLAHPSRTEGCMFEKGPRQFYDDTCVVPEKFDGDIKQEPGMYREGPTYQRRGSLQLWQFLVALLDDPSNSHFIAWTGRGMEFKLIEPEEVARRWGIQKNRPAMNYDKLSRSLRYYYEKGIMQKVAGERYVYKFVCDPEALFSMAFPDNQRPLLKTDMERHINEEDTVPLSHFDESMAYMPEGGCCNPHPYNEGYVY
Summary of the method: as §1

| Sequence | binding signal (FEV) | binding signal (ETV5) | binding signal (HSF1) | binding signal (SPIC) | binding signal (ELF4) | binding signal (ELK4) | binding signal (ETV2) | binding signal (ELF3) | binding signal (CRX) | binding signal (ETV1) |
| --- | --- | --- | --- | --- | --- | --- | --- | --- | --- | --- |
| ATGCTA | 1.32 fold enrichment (6-mer frequency, TF over GST control) | 1.33 fold enrichment (6-mer frequency, TF over GST control) | 1.46 fold enrichment (6-mer frequency, TF over GST control) | 1.23 fold enrichment (6-mer frequency, TF over GST control) | 1.3 fold enrichment (6-mer frequency, TF over GST control) | 1.32 fold enrichment (6-mer frequency, TF over GST control) | 1.43 fold enrichment (6-mer frequency, TF over GST control) | 1.29 fold enrichment (6-mer frequency, TF over GST control) | 1.45 fold enrichment (6-mer frequency, TF over GST control) | 1.31 fold enrichment (6-mer frequency, TF over GST control) |
| TAACCC | 1.26 fold enrichment (6-mer frequency, TF over GST control) | 1.31 fold enrichment (6-mer frequency, TF over GST control) | 1.3 fold enrichment (6-mer frequency, TF over GST control) | 1.35 fold enrichment (6-mer frequency, TF over GST control) | 1.32 fold enrichment (6-mer frequency, TF over GST control) | 1.2 fold enrichment (6-mer frequency, TF over GST control) | 1.17 fold enrichment (6-mer frequency, TF over GST control) | 1.29 fold enrichment (6-mer frequency, TF over GST control) | 1.77 fold enrichment (6-mer frequency, TF over GST control) | 1.29 fold enrichment (6-mer frequency, TF over GST control) |
| TCTGCA | 1.43 fold enrichment (6-mer frequency, TF over GST control) | 1.36 fold enrichment (6-mer frequency, TF over GST control) | 1.26 fold enrichment (6-mer frequency, TF over GST control) | 1.36 fold enrichment (6-mer frequency, TF over GST control) | 1.42 fold enrichment (6-mer frequency, TF over GST control) | 1.43 fold enrichment (6-mer frequency, TF over GST control) | 1.2 fold enrichment (6-mer frequency, TF over GST control) | 1.36 fold enrichment (6-mer frequency, TF over GST control) | 1.25 fold enrichment (6-mer frequency, TF over GST control) | 1.26 fold enrichment (6-mer frequency, TF over GST control) |
| GTTGCT | 1.18 fold enrichment (6-mer frequency, TF over GST control) | 1.28 fold enrichment (6-mer frequency, TF over GST control) | 1.09 fold enrichment (6-mer frequency, TF over GST control) | 1.28 fold enrichment (6-mer frequency, TF over GST control) | 1.27 fold enrichment (6-mer frequency, TF over GST control) | 1.33 fold enrichment (6-mer frequency, TF over GST control) | 1.26 fold enrichment (6-mer frequency, TF over GST control) | 1.16 fold enrichment (6-mer frequency, TF over GST control) | 1.06 fold enrichment (6-mer frequency, TF over GST control) | 1.38 fold enrichment (6-mer frequency, TF over GST control) |
| ATTTAT | 1.34 fold enrichment (6-mer frequency, TF over GST control) | 1.41 fold enrichment (6-mer frequency, TF over GST control) | 1.68 fold enrichment (6-mer frequency, TF over GST control) | 1.49 fold enrichment (6-mer frequency, TF over GST control) | 1.35 fold enrichment (6-mer frequency, TF over GST control) | 1.53 fold enrichment (6-mer frequency, TF over GST control) | 1.44 fold enrichment (6-mer frequency, TF over GST control) | 1.46 fold enrichment (6-mer frequency, TF over GST control) | 2.19 fold enrichment (6-mer frequency, TF over GST control) | 1.43 fold enrichment (6-mer frequency, TF over GST control) |
| ATCCTC | 1.48 fold enrichment (6-mer frequency, TF over GST control) | 1.46 fold enrichment (6-mer frequency, TF over GST control) | 1.67 fold enrichment (6-mer frequency, TF over GST control) | 1.31 fold enrichment (6-mer frequency, TF over GST control) | 1.47 fold enrichment (6-mer frequency, TF over GST control) | 1.39 fold enrichment (6-mer frequency, TF over GST control) | 1.68 fold enrichment (6-mer frequency, TF over GST control) | 1.42 fold enrichment (6-mer frequency, TF over GST control) | 2.46 fold enrichment (6-mer frequency, TF over GST control) | 1.55 fold enrichment (6-mer frequency, TF over GST control) |
| CTTTGG | 1.15 fold enrichment (6-mer frequency, TF over GST control) | 1.17 fold enrichment (6-mer frequency, TF over GST control) | 1.26 fold enrichment (6-mer frequency, TF over GST control) | 1.17 fold enrichment (6-mer frequency, TF over GST control) | 1.16 fold enrichment (6-mer frequency, TF over GST control) | 1.02 fold enrichment (6-mer frequency, TF over GST control) | 1.27 fold enrichment (6-mer frequency, TF over GST control) | 1.23 fold enrichment (6-mer frequency, TF over GST control) | 1.29 fold enrichment (6-mer frequency, TF over GST control) | 1.17 fold enrichment (6-mer frequency, TF over GST control) |
| TTCTCA | 1.3 fold enrichment (6-mer frequency, TF over GST control) | 1.33 fold enrichment (6-mer frequency, TF over GST control) | 1.65 fold enrichment (6-mer frequency, TF over GST control) | 1.5 fold enrichment (6-mer frequency, TF over GST control) | 1.27 fold enrichment (6-mer frequency, TF over GST control) | 1.34 fold enrichment (6-mer frequency, TF over GST control) | 1.32 fold enrichment (6-mer frequency, TF over GST control) | 1.39 fold enrichment (6-mer frequency, TF over GST control) | 1.34 fold enrichment (6-mer frequency, TF over GST control) | 1.35 fold enrichment (6-mer frequency, TF over GST control) |
